Reference: PubChem BioAssay (NCATS)
Inconclusive results are not listed. Calls of active or inactive are those of the source. Calls come from the whole dose curve; as a rule, active = well fitted inhibition curve with a large enough effect; inconclusive = small, poorly fitted or top-dose-only effect; inactive = no such curve, though single readings can be large or run the other way.

What follows are molecules tested against Retinaldehyde dehydrogenase 3 (Homo sapiens) (UniProt P47895) (assay: qHTS for Inhibitors of the Aldehyde Dehydrogenase Family (ALDH1A3) Confirmatory screens (AID 2061311; note: potency is the fitted concentration of half-maximal effect; nearly all actives have a fitted effect of over 60% in size)). Settings: ALDH inhibition qHTS; series mostly up to 46 µM; activity change, negative = inhibition: at the top concentration.

| Compound | Potency |
| --- | --- |
| Cc1ccnc(NC(=S)N2CCN(c3ccc(O)cc3)CC2)c1 | 12.7 µM (active) |
| Cc1ccnc(NCc2ccc(O)c3ncccc23)c1 | 7.12 µM (active) |
| Oc1ccc(Nc2ccccc2F)c2cccnc12 | 7.98 µM (active) |
| CCc1noc(-c2cccn3c(CNC(=O)COc4ccc(F)cc4)nnc23)n1 | 7.08 µM (active) |
| Cc1csc(CNc2ncnc3cc(-c4ccc5c(c4)OCO5)ccc23)n1 | 7.94 µM (active) |
| CC(=O)Nc1sc2c(c1-c1cc3ccccc3o1)CCNC2 | 11.3 µM (active) |
| COC(=O)CCSC/C=C(\C)CCn1cc(CCc2ccc(-c3ccccc3)cc2)nn1 | 8.96 µM (active) |
| N#Cc1cccc(OC2=NS(=O)(=O)c3ccccc32)c1 | 12.7 µM (active) |

Each molecule was assayed against Retinal dehydrogenase 2 (Homo sapiens) (UniProt O94788) (assay: qHTS for Inhibitors of the Aldehyde Dehydrogenase Family (ALDH1A2) Confirmation screens (AID 2061314; note: % is set by controls: 0 for no effect and ±100 for the full control effect; nearly all actives have a fitted effect of over 65% in size)). Settings: ALDH1A2 enzyme inhibition qHTS confirmation; series mostly up to 45.9 µM; activity, negative = inhibition: at the top concentration.

| Compound | activity, negative = inhibition |
| --- | --- |
| COc1ccc(-c2nocc2CCC(=O)NCCc2ccc(S(N)(=O)=O)cc2)cc1 | 2.41% (inactive) |
| CCOc1ccc(CNC(=O)C2CCCCN2S(=O)(=O)c2ccc(F)cc2)cc1OC (stereo unspecified) | -15.4% (inactive) |
| COc1ccc(NC(=O)CN2C(=O)COc3ccc(S(=O)(=O)N4CCOCC4)cc32)cc1 | 1.43% (inactive) |
| CCc1c(-c2ccccc2)nc2ccccc2c1C(=O)NC(C)c1ccccc1 (stereo unspecified) | -15.2% (inactive) |
| COc1cc(-c2noc(-c3ccc(NC4CCCCC4)c([N+](=O)[O-])c3)n2)cc(OC)c1OC | -26.3% (inactive) |
| Cc1ccc(Cc2nc3ccccc3nc2SCC(=O)Nc2cccc(C(F)(F)F)c2)cc1 | -26.5% (inactive) |
| CCc1cnc2c(c1SCc1ccccc1C)c(=O)n(C)c(=O)n2C | -2.82% (inactive) |
| N#Cc1cc2c(=O)n3ccccc3nc2n(-c2nnc(SCc3ccc(F)cc3)s2)c1=O | -28.4% (inactive) |
